# TDP1 cell noCPT: qHTS for Inhibitors of human tyrosyl-DNA phosphodiesterase 1 (TDP1): qHTS in cells in absence of CPT; DT40 Tdp1-/- hTDP1 cells, no CPT, ATP luminescence, 48 h; Potency, µM (titrated, usually from 46.2 µM), without a hit: top-dose activity change, negative = growth inhibition, actives largely listed as inhibitors; hit rate 15% among 420,000; AID 686978, 2013; also: % is scaled to controls: 0 for no effect and ±100 for the full control effect; nearly all actives have a fitted effect of over 55% in size
#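 A cellular qHTS used chicken DT40 cells lacking endogenous Tdp1 but carrying stably transfected human TDP1. Compounds were applied without camptothecin, and cell growth kinetics were judged by ATP-dependent luminescence after ≥48 hr.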
# TGFb inhibitor: qHTS for Inhibitors of TGF-b. Potency, µM (doses to about 46.1 µM), for the others: at the highest dose activity, negative = inhibition, most hits filed as inhibitors. HepG2 CAGA-GFP TGF-b/SMAD3 reporter, GFP fluorescence, 18 h; TGF-beta stimulated, 500 pg/mL final. AID 588855, 2011. hit rate 1.2% among 410,000; also: % is scaled to controls: 0 for no effect and ±100 for the full control effect; nearly all actives have a fitted effect of over 65% in size
#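 Inhibition was scored as loss of TGF-beta-induced (500 pg/mL final, 18 hours, 37 degrees C) GFP in HEPG2 cells carrying a CAGA-GFP reporter, in DMEM with 1% FBS. Well GFP was summed per cell; Activity was normalised to unstimulated and stimulated DMSO wells, then concentration-response fitting.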
# TDP1 cell CPT: qHTS for Inhibitors of human tyrosyl-DNA phosphodiesterase 1 (TDP1): qHTS in cells in presence of CPT. chicken DT40 Tdp1-/-;hTDP1 cells + 20 nM CPT, ATP luminescence, 48 h. Potency, µM (titrated, usually from 46.2 µM), for inactives: at the highest dose activity change, negative = growth inhibition, hits mostly inhibitors. hit rate 12% among 420,000. AID 686979, 2013; also: % is scaled to controls: 0 for no effect and ±100 for the full control effect; nearly all actives have a fitted effect of over 55% in size
#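 Cell growth measured by CellTiter-Glo luminescence after a minimum 48 h, 37 C compound exposure with 20 nM CPT in Tdp1-knockout DT40 cells stably expressing hTDP1, seeded 400/well; qHTS titration format.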
# HT1080-NT tox: qHTS for induction of synthetic lethality in tumor cells producing 2HG: qHTS for the HT-1080-NT fibrosarcoma cell line; HT-1080-NT fibrosarcoma viability, CellTiter-Glo ATP luminescence, 48 h; Potency, µM (doses to about 46.1 µM), for the others: at the top dose activity, negative = less viability, usual class: cytotoxic; hit rate 1.6% among 360,000;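 also: NT is the 2HG producing partner of a matched IDH1 knockdown line; 0% = DMSO-treated cells and -100% = media-only wells without cells; nearly all actives have a fitted effect of over 55% in size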
#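 Viability by CellTiter-Glo luminescence after 48 h compound exposure at 37C of HT-1080-NT cells (750/well, RPMI, 5% FBS). % activity scaled between DMSO wells and medium-only wells, then curve-fitted and categorized by curve class.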
# HepG2 tox: qHTS for Inhibitors of TGF-b: Cytotox Counterscreen; HepG2 CAGA-GFP viability, ATP luminescence, 18 h; Potency, µM (titrated, usually from 46.1 µM), inactives show at the highest dose activity change, negative = cytotoxicity, hits mostly cytotoxic; hit rate 0.76% among 410,000; AID 588856, 2011
#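 CellTiter-Glo luminescence gave cytotoxicity after 18 hours at 37 degrees C. The cells were HepG2 CAGA-GFP in 1% FBS DMEM, stimulated with 500 pg/mL TGF-beta after compound addition. %Activity was normalised to no-cell wells (complete cell-killing) and DMSO (no toxicity), and curves were fitted and classified.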
# HT1080 IDH1KD tx: qHTS for induction of synthetic lethality in tumor cells producing 2HG: qHTS for the HT-1080-IDH1KD cell line; HT-1080 IDH1 knockdown viability, ATP luminescence, 48 h; Potency, µM (highest dose often 46.1 µM), for inactives: at the highest dose activity, negative = toxicity, usual class: cytotoxic; hit rate 2% among 360,000;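 also: 0% = DMSO wells and -100% = cell-free medium wells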
#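 Knockdown cells (IDH1KD HT-1080) received compounds 2 h after plating at 750 cells/well and were kept 48 h at 37 °C in 5% FBS RPMI. A CellTiter-Glo luminescence read gave % activity for curve fitting.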
# Numbers without * were called inactive; ? = inconclusive; / = no result shown; ! = repeats disagree; [ ] = another dose, or the depositor's remark. Rows were chosen to be rich in hits. Some 17% of all compounds tested hit in one or more screens of this group. Calls follow the shape of the dose curve; as a rule, active = well fitted curve in the direction sought with a large enough effect; inconclusive = small, poorly fitted or top-dose-only effect, or another doubt; inactive = no such curve, though single readings can be large; an effect the other way counts as inactive or inconclusive. Potency is read from the fitted curve at half-maximal effect.
SMILES,TDP1 cell noCPT,TGFb inhibitor,TDP1 cell CPT,HT1080-NT tox,HepG2 tox,HT1080 IDH1KD tx
CCOC(=O)Cc1csc(NC(=O)CC)n1,-2.8%,-2.8%,7.5%,7.7%,-18.7%,9.0%
Cc1nn(-c2ccccc2)c(Cl)c1C(=O)N1CCN(c2ncnc3c2cnn3-c2ccccc2)CC1,4.11µM*,?,3.26µM*,20.6µM*,-10.9%,?
CCOC(=O)Cc1csc(NC(=S)NC(=O)c2cc(OC)c(OC)c(OC)c2)n1,11.6µM*,-1.8%,?,1.7%,0.3%,-1.3%
CC(=O)C1(O)C(C)CC2C3CC(F)C4(O)CC(O)CCC4(C)C3CCC21C (stereo not drawn),-17.8%,19.9%,-5.8%,0.9%,10.6%,-1.5%
COc1ccccc1C1=Nn2c(nnc2C2CCCCC2)SC1,-28.0%,3.3%,-30.2%,-1.6%,-22.8%,-16.0%
CCCOC(=O)c1ccc(NC(=O)Cn2nnc3sc4c(c3c2=O)CCC(C(C)(C)C)C4)cc1 (stereo not drawn),8.2µM*,-2.3%,18.4µM*,/,2.6%,/
Cc1cc(OCC(=O)Nc2ccccc2N2CCCC2)ccc1C(C)C,?,-4.9%,?,5.5%,-6.8%,-3.1%
COc1cc(C2c3cc4c(cc3OC(N3CCCC3)C2C)OCO4)cc(OC)c1O (stereo not drawn),16.4µM*,0.4%,?,?,0.5%,?
CC(=O)Oc1ccc2nonc2c1OC(C)=O,5.62µM*,-13.3%,5.62µM*,/,-3.0%,/
O=C(c1ccccc1C(=O)N(c1ccccc1)c1ccccc1)N1CCCCC1,?,?,?,5.3%,8.9%,16.6%
COc1cc2c(cc1NC(=O)c1cccc(F)c1)CCCC2,?,-7.4%,?,6.3%,-11.7%,5.6%
CN(c1cccc(NC(=O)CN(c2ccc(Cl)c(Cl)c2)S(=O)(=O)c2ccccc2)c1)S(C)(=O)=O,20.6µM*,0.0%,?,-21.5%,-39.9%,-29.4%
Cc1cccc(C(=O)OCC(=O)Nc2ccc3c(c2)OCCO3)c1O,4.5%,-1.8%,-2.8%,5.1%,-50.1%,8.4%
Cc1nc2sc(C(=O)N(C)Cc3ccccc3)c(NC(=O)c3ccccc3)c2c(C)c1Cl,16.4µM*,6.1%,?,/,-0.1%,/
COc1ccc(SCCN2CC[C@@H](NC(=O)OCc3ccccc3)CCC2=O)cc1,?,-19.0%,?,-11.9%,34.8%,-11.8%
COc1ccccc1CNC(=O)c1ccccc1NC(=O)C1=C(C)OCCS1,?,-4.9%,20.6µM*,-4.3%,5.4%,-17.2%
CC(C)Cn1c(SCC(=O)N2CCN(S(=O)(=O)c3ccccc3)CC2)nc2ccccc21,?,?,18.4µM*,-15.2%,-2.4%,-0.6%
Cc1ccc(Cl)cc1N1CCN(C(=O)CCS(=O)(=O)c2ccc3c(c2)NC(=O)CO3)CC1,10.3µM*,-19.6%,?,-21.6%,0.3%,-11.3%
CC(=O)Nc1ccc(Nc2c(CCC(C)C)c(C)c(C#N)c3nc4ccccc4n23)cc1,-1.5%,13.6%,-18.9%,/,1.1%,/
CN(C)C(=O)c1ccc(-c2cc(NCc3ccccc3)ncn2)cc1,0.7%,/,-4.0%,/,/,/
Nc1ccc(C(=O)OCC(=O)N2c3ccccc3Sc3ccccc32)cc1[N+](=O)[O-],7.31µM*,?,?,-3.1%,-30.5%,-12.8%
O=C(CCCOc1ccccc1)Nc1cc(S(=O)(=O)N2CCOCC2)ccc1N1CCOCC1,?,8.4%,?,4.8%,-5.8%,-2.6%
CCOC(=O)N1CCC(=C2c3ccc(Cl)cc3CCc3cccnc32)CC1,13µM*,-27.0%,20.6µM*,?,-22.3%,?
COc1cc(CN2CCC3(CCC(CNC(=O)c4ccco4)O3)CC2)cc(OC)c1 (stereo not drawn),-22.3%,/,-1.1%,/,/,/
CC(C)CC(C(=O)NCC1CCCO1)N(C(=O)Cn1nnc(-c2ccc(F)cc2)n1)c1ccccc1F (stereo not drawn),-28.2%,-2.1%,-27.3%,-7.2%,-14.0%,-10.0%
SMILES,TDP1 cell noCPT,TGFb inhibitor,TDP1 cell CPT,HT1080-NT tox,HepG2 tox,HT1080 IDH1KD tx
COc1cccc(-c2cnc3c(NC(C)=O)cc(-c4ccsc4)cn23)c1,14.6µM*,?,13µM*,-29.5%,-1.1%,-11.9%
CCNC(=O)/C(C#N)=C/c1c(N2CCN(c3ccccc3)CC2)nc2c(C)cccn2c1=O,?,8.8%,?,3.7%,-13.0%,0.4%
CCCCC(=O)NCCc1c(Cc2ccccc2)[nH]c2ccccc12,18.4µM*,/,?,/,/,/
CCOC(=O)C1CCN(C(=O)c2ccc3c(=O)n4nc(Nc5cc(C)ccc5C)sc4nc3c2)CC1,18.4µM*,12.6µM*,9.2µM*,-20.7%,-25.6%,-19.1%
C=CCn1c(COc2ccccc2)nnc1SC(C)C(=O)N/N=C/c1cc(Cl)ccc1O (stereo not drawn),20.6µM*,-1.2%,?,?,-13.7%,?
Cc1ccc(CNC(=O)CN(c2ccc(C)cc2)S(=O)(=O)c2c(C)n[nH]c2C)cc1,-22.1%,1.5%,-24.6%,-7.1%,1.1%,0.3%
CC1Nc2ncnc(N3CCc4ccccc4C3)c2N(Cc2ccc(Cl)cc2)C1=O (stereo not drawn),?,?,?,-16.7%,-20.3%,-27.9%
O=[N+]([O-])c1cc(-c2nc(-c3ccccc3)no2)ccc1NCc1cccnc1,5.8µM*,?,11.6µM*,/,-7.8%,/
CN(C)c1cccc(F)c1C(=O)NC(=O)Nc1ccc(Cl)cc1,6.51µM*,?,5.17µM*,?,-19.7%,?
CN(Cc1ccccc1)C(=O)c1cccc(NC(=O)Cc2cccc(NC(=O)C3CCN(C(=O)C4CCC4)CC3)c2)c1,?,?,?,-0.2%,-21.2%,3.2%
CN(C(=O)Cn1nc(Cc2cccnc2)c2ccccc2c1=O)c1cccc(C(F)(F)F)c1,-21.2%,?,-17.8%,/,-34.9%,/

# Screening results deposited in PubChem by National Center for Advancing Translational Sciences (NCATS).
